In test [1] the target is Serine/threonine-protein kinase PLK3 (Homo sapiens) (UniProt Q9H4B4). The following applies: at 1 µM.
For test [2] the target is unchanged. The following applies: at 10 µM.
The target of test [3] is T1, cAMP-dependent protein kinase catalytic subunit PRKX (Homo sapiens) (UniProt P51817).
T1 sequence (whole entry): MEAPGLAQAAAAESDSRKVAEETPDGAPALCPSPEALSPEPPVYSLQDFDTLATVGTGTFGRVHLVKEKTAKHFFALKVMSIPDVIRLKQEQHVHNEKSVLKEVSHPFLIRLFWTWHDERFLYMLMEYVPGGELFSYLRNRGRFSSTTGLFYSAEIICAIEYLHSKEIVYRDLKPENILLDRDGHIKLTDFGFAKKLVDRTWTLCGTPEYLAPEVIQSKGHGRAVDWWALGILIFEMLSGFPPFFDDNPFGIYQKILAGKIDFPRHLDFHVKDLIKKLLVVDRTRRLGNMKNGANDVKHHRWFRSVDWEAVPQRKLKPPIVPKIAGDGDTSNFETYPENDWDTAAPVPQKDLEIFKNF
The following applies: at 1 µM.

The target of test [4] is T1, cAMP-dependent protein kinase catalytic subunit PRKX (Homo sapiens). The following applies: at 10 µM.
Test [5] addresses Protein-tyrosine kinase 2-beta (Homo sapiens) (UniProt Q14289). The following applies: at 1 µM.
For test [6] the target is unchanged. The following applies: at 10 µM.
Test [7] addresses Receptor-interacting serine/threonine-protein kinase 2 (Homo sapiens) (UniProt O43353). The following applies: at 1 µM.
The target is the same in test [8]. The following applies: at 10 µM.
Test [9] concerns the target Rho-associated protein kinase 1 (Homo sapiens) (UniProt Q13464). The following applies: at 1 µM.
Test [10] has the same target. The following applies: at 10 µM.

As a reminder, the residual activity is the signal under treatment as a percentage of the control signal.

Chain of Protein-tyrosine kinase 2-beta (Homo sapiens) (Q14289 whole entry, looked up): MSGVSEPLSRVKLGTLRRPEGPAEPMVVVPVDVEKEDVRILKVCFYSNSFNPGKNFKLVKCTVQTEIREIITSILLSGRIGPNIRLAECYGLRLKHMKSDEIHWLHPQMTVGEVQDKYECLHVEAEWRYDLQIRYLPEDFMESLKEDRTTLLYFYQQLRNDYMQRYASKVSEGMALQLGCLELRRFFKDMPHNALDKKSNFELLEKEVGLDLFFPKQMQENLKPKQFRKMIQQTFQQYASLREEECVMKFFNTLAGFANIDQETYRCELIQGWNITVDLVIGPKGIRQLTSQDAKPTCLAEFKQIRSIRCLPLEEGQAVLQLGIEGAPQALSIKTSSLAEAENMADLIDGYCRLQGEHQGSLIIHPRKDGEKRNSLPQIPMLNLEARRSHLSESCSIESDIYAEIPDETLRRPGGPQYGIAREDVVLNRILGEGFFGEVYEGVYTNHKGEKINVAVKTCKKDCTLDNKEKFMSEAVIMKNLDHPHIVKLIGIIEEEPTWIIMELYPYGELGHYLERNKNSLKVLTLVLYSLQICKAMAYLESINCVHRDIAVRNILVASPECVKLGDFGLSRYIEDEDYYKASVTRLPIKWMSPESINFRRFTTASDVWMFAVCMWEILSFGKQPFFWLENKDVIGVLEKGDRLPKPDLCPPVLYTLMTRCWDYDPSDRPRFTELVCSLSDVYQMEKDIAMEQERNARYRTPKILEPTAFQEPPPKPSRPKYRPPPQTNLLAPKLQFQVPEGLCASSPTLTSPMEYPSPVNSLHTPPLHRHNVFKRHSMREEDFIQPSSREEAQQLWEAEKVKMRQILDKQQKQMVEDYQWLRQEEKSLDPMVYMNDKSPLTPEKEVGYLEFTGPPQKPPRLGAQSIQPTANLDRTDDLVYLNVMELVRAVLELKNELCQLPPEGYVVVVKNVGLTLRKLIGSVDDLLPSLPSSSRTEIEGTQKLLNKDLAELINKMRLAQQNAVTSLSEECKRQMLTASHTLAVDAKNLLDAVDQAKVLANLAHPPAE
Chain of Receptor-interacting serine/threonine-protein kinase 2 (Homo sapiens) (O43353 whole entry): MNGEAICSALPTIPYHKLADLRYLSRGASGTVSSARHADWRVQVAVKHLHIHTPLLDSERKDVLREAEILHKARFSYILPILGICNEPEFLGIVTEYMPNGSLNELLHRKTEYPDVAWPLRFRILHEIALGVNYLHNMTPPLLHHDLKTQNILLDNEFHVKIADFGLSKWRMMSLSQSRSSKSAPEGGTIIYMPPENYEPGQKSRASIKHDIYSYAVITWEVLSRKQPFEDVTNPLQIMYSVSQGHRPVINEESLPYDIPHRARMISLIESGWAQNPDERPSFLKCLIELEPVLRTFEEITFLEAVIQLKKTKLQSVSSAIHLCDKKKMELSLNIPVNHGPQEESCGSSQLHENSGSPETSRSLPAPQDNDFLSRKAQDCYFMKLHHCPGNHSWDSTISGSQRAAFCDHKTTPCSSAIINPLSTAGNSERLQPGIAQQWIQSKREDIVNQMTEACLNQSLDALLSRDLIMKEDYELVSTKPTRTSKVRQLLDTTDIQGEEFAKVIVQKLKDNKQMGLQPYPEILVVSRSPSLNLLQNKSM
Chain of Rho-associated protein kinase 1 (Homo sapiens) (Q13464 2-1354 limits assumed): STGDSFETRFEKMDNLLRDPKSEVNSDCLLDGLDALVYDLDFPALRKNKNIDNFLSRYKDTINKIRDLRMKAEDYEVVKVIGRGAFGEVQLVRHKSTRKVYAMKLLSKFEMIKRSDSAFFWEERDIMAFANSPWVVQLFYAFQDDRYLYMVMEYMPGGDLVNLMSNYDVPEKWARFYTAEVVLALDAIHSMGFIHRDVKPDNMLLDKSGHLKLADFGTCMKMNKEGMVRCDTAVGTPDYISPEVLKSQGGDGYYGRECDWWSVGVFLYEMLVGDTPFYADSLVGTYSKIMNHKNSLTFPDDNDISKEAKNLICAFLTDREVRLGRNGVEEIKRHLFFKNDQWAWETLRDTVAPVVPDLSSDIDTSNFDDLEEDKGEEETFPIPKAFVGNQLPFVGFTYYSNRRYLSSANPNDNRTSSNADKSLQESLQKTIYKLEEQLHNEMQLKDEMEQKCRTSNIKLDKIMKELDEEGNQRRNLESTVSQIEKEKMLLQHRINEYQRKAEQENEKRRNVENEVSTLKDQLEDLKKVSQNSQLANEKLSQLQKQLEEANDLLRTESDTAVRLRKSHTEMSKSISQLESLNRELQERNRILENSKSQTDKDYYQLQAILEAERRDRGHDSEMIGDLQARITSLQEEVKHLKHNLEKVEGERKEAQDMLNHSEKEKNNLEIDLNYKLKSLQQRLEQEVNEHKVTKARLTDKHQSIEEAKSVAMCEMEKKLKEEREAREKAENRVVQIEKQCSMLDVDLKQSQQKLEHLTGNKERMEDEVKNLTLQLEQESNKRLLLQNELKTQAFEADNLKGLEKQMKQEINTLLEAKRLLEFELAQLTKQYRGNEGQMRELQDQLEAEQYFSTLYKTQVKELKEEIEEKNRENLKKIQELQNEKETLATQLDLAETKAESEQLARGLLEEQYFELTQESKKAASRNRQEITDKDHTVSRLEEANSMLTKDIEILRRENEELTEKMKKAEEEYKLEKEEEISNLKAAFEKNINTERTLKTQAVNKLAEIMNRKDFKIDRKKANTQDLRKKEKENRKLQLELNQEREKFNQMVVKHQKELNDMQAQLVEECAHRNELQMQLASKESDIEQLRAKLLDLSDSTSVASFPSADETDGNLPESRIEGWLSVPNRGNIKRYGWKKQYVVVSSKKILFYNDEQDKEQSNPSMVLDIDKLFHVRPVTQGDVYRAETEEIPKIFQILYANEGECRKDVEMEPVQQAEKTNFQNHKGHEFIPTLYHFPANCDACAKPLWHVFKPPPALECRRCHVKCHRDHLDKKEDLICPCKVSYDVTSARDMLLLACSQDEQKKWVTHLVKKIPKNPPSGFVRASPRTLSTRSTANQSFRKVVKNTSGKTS
Chain of Serine/threonine-protein kinase PLK3 (Homo sapiens) (Q9H4B4 whole entry, looked up): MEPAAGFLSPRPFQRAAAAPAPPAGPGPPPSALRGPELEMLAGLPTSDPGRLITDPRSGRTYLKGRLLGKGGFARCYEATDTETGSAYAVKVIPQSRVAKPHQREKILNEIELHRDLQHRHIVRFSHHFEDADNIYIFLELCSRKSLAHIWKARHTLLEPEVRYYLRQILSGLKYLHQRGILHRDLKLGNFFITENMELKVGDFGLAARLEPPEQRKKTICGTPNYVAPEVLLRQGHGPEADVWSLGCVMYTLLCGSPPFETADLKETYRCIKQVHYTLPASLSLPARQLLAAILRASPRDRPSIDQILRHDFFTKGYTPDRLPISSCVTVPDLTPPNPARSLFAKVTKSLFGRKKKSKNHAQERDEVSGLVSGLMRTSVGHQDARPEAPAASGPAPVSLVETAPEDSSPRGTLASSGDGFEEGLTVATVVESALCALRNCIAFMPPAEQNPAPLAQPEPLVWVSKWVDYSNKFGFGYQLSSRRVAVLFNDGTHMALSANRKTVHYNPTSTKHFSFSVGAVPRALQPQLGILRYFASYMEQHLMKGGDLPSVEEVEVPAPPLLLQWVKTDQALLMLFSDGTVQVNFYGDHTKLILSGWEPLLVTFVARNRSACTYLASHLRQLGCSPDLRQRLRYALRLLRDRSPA

`O=C1NC(=O)/C(=C\c2ccc3nccnc3c2)S1`: the residual activity is 95% (inactive) in test [1]; 85% in test [2]; 67% in [3]; 27% in [4]; 124% in test [5]; 103% in test [6]. Further, the residual activity stood at 56% in test [7], 21% in test [8], 109% in test [9] and 107% in test [10].

On to `CO[C@H]1[C@@H](OC)C[C@H](C)[C@@H](OC)C2=CC(=O)C=C(NC(=O)/C(C)=C/C=C/[C@H](OC)[C@@H](OC(N)=O)/C(C)=C/[C@@H]1C)C2=O`, for which the residual activity in test [1] was 99% (inactive); in test [2], 104%; in test [3], 80%; in [4], 72%; in [5] it was 124%; in test [6], 100%. In addition, the residual activity in [7] stood at 93%; in [8], 96%; in test [9], 121%.

In the case of `O=c1c2ccccc2[nH]c(=S)n1CCN1CCC(=C(c2ccc(F)cc2)c2ccc(F)cc2)CC1`, the residual activity was 98% (inactive) in [1]; 89% in [2]; 87% in test [3]; 52% in test [4]; 136% in [5]; 91% in test [6]. The residual activity in [7] turned out to be 100%; in [8], 101%; in test [9], 114%; in test [10], 127%.

For the molecule `Cc1cc(Nc2nc(-c3ccccc3)nc3ccccc23)n[nH]1`, the residual activity in test [3] worked out at 81%; in [4], 38%; in test [5], 20%; in test [6] it was 4%; in test [8] it was 63%; in [9] it was 120%. Also, in [10], the residual activity was 94%.

For the molecule `CN(C)CCCn1cc(C2=C(c3c[nH]c4ccccc34)C(=O)NC2=O)c2ccccc21`, the residual activity in [1] was 101% (inactive); in test [2], 104%; in test [3], 103%; in test [4] it was 38%; in test [5], 115%; in test [6], 42%. The residual activity in [7] stood at 90%; in [8], 77%; in test [9], 83%; in test [10], 89%.

On to `Oc1ccc(-c2nc(-c3ccc(F)cc3)c(-c3ccncc3)[nH]2)cc1`, for which the residual activity was 109% (inactive) in test [1]; 90% in test [2]; 111% in test [5]; 86% in [6]; 24% in [7]; 14% in [8]. Also, the residual activity in test [9] worked out at 117%; in [10] it was 100%.

For the molecule `Cc1cccc(-c2[nH]c(C(C)(C)C)nc2-c2ccc3c(c2)OCO3)n1`, the residual activity in test [1] is 98% (inactive); in test [2] it was 88%; in [6] it was 103%; in [7], 59%; in test [8], 21%.

Take `N#CCCc1ccc2c(c1)-c1[nH]c3ccc([N+](=O)[O-])cc3c1CC(=O)N2`: the residual activity is 100% (inactive) in test [1]; 82% in [2]; 72% in test [3]; 25% in test [4]; 19% in test [5]; 9% in test [6]. For the same molecule, the residual activity in [7] was 18%; in test [8] it was 10%; in test [9] it was 52%; in test [10], 24%.

Take `c1ccc2c(-c3ccncc3)c[nH]c2c1`: the residual activity in [1] was 91% (inactive); in test [2] it was 94%; in test [3], 48%; in test [4], 16%; in [6], 93%; in test [7], 87%. Also, the residual activity is 59% in test [8] and 78% in test [10].

For the molecule `c1ccc(-c2n[nH]c3c2oc2ccccc23)cc1`, the residual activity in test [1] was 100% (inactive); in test [2], 90%; in [3], 88%; in test [4], 94%; in test [7] it was 97%; in test [8], 64%. Also, the residual activity in [9] was determined as 114%; in test [10], 126%.

As to `N#Cc1cnc2cnc(NCc3cccnc3)cc2c1Nc1ccc(F)c(Cl)c1`, the residual activity in [2] stood at 96%; in test [3], 95%; in test [4], 87%; in test [5], 66%; in test [6] it was 45%; in [7] it was 100%. Besides, the residual activity in test [8] stood at 96%; in test [9], 37%; in test [10] it was 19%.

`COc1cc2ncc(-c3ccccc3)nc2cc1OC`: the residual activity in test [1] was 95% (inactive); in [2], 93%; in test [3] it was 88%; in [4], 76%; in test [6] it was 76%; in test [8], 58%.

For the molecule `O=C1Nc2ccc(Br)cc2/C1=C\c1cc2c([nH]1)CCCC2`, the residual activity in test [3] stood at 113%; in test [4], 102%; in test [5], 75%; in [6], 49%; in test [9], 119%; in test [10], 116%.

On to `O=[N+]([O-])c1ccc(-c2nc(-c3ccc(F)cc3)c(-c3ccncc3)[nH]2)cc1`, for which the residual activity in test [2] stood at 108%; in test [3], 132%; in [4] it was 26%; in test [5], 114%; in [6] it was 105%; in test [7], 19%. Besides, the residual activity in [8] is 25%; in test [9], 122%; in test [10], 118%.

With `CC(=O)c1ccc(N2CCOCC2)cc1O`, the residual activity in test [1] was 90% (inactive); in test [2], 92%; in [3], 106%; in test [4], 95%; in [6], 103%; in [7], 95%. For the same molecule, the residual activity in [8] was found to be 81%.

On to `COc1cccc(-c2cc(=O)c3ccccc3o2)c1N`, for which the residual activity in [1] is 111% (inactive); in test [3], 90%; in [4], 33%; in [5], 106%; in test [6], 112%; in test [7] it was 92%. Also, the residual activity in test [8] came out at 106%; in [9] it was 117%; in test [10] it was 100%.

Consider `COc1cc2ncnc(Nc3ccc(NC(=O)c4ccccc4)cc3)c2cc1OC`, for which the residual activity in test [1] is 102% (inactive); in test [2] it was 97%; in test [4], 91%; in test [5], 134%; in test [6], 75%; in test [7], 110%. In test [8], the residual activity came out at 77%.

`Oc1n[nH]c2nnc(-c3c(-c4ccccc4)nn4ccccc34)cc12`: the residual activity in test [1] is 96% (inactive); in test [2], 89%; in [3], 86%; in test [4], 81%; in [5], 102%; in test [6], 88%. The residual activity in test [7] was found to be 87%; in [8] it was 85%; in [9], 121%; in test [10], 104%.

Consider `Oc1c2ccccc2c2c3c(cccc13)N=N2`, for which the residual activity in test [1] was 94% (inactive); in test [2] it was 82%; in [3] it was 86%; in test [4], 70%; in [5], 68%; in test [6] it was 23%. Also, the residual activity in test [7] was found to be 70%; in test [8], 52%; in test [10] it was 95%.

The values above are taken from ChEMBL document CHEMBL2218924, “A broad activity screen in support of a chemogenomic map for kinase signalling research and drug discovery” (Biochem J, 2013).
